The list is not random: actives were taken first. Their share in the collection is about 2.3%.
Nrf2 block = Nrf2 qHTS screen for inhibitors. A549 ARE-Fluc reporter, luciferase luminescence, 18-24 h. Potency, µM (titrated, usually from 46 µM), most hits filed as inhibitors. 360,000 compounds, 2.1% hits; also: nearly all actives have a fitted effect of over 60% in size
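Nrf2 function is reported as luminescence of an ARE-controlled luciferase in A549 cells. Compounds were tested at several concentrations, and a CellTiter-Fluor read on the same wells flagged cytotoxicity.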
A549 viability = Nrf2 qHTS screen for inhibitors: counterscreen for cytotoxicity; A549 ARE-Fluc cells, CellTiter-Fluor viability, 18-24 h; Potency, µM (doses to about 46 µM), actives largely listed as inhibitors; 390,000 compounds, 0.16% hits; AID 504648, 2011
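Cytotoxicity counterscreen: CellTiter-Fluor fluorescence was measured in A549 ARE_Fluc cells after 18-24 h of compound exposure in a concentration series. The subsequent BugLite luminescent read reports ARE-luciferase activity.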
Rango complex inh = qHTS Assay for Inhibitors of Rango (Ran-regulated importin-beta cargo) - Importin beta complex formation; Rango CFP/YFP FRET sensor + importin beta, 45 min; Potency, µM (top dose mostly 92.2 µM); 340,000 compounds, 0.031% hits; Importin subunit beta-1 (Homo sapiens), Q14974; calls by dose curve; also: nearly all actives have a fitted effect of over 15% in size
Target sequence (Q14974 whole entry, looked up): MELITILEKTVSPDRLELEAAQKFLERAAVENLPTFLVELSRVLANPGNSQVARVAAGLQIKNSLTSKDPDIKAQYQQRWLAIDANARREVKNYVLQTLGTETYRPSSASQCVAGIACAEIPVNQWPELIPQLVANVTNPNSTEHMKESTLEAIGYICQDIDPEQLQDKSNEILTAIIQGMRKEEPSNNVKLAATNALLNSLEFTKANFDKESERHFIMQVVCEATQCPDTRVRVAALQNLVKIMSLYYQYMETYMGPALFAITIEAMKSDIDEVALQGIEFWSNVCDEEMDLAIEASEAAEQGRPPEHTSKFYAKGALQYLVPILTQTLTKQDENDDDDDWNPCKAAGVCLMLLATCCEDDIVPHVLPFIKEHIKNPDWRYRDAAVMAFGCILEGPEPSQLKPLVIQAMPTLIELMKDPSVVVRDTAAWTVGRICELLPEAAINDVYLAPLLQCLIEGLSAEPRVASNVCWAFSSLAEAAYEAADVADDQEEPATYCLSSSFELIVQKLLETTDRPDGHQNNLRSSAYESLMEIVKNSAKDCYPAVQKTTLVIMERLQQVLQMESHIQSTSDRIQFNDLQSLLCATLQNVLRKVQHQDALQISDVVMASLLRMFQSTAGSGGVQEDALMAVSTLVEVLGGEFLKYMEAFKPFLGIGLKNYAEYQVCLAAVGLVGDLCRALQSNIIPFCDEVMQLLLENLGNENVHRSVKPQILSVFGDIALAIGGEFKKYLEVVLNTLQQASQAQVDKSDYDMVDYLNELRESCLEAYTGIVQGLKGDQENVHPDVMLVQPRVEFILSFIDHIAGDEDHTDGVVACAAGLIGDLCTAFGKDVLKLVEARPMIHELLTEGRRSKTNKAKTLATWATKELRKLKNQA
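Inhibition scored from the CFP 486 nm/YFP 530 nm FRET ratio 45 min after adding 0.125 microM importin beta to 50 nM Rango biosensor preincubated 5 min with compound (room temperature, PBS with DTT, Tween-20, BSA). No-importin wells as positive control.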
Nrf2 activator = qHTS of Nrf2 Activators; AREc32 ARE-luciferase reporter (MCF7-derived line), luminescence, 24 h; Potency, µM (top dose mostly 46.1 µM), hits mostly activators; 410,000 compounds, 0.31% hits; AID 624171, 2012; also: nearly all actives have a fitted effect of over 65% in size
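Steps: seed AREc32_Fluc cells (1000/well, 5% FBS OPTI-MEM); incubate overnight at 37 deg C; add 23 nL compound; incubate 24 hr; add Steady-Glo; hold 30 min RT; read luminescence.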
Rango release inh = qHTS Assay for Inhibitors of RanGTP induced Rango (Ran-regulated importin-beta cargo) - Importin beta complex dissociation | Snurportin-1 (Homo sapiens) + GTP-binding nuclear protein Ran (Homo sapiens) + Importin … | Biochemical FRET Rango-importin beta, RanGTP-induced dissociation | Potency, µM (titrated, usually from 46.1 µM) | 340,000 compounds, 0.071% hits; calls by dose curve; also: nearly all actives have a fitted effect of over 45% in size
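Compounds preincubate 5 min with complex of recombinant Rango and importin beta in PBS with 1 mM DTT. Ran (0.6 uM) loaded with 2 mM GTP plus 0.2 uM RCC1 starts dissociation; FRET is recorded 45 min later.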
A number is an active result; . = inactive; ? = inconclusive; / = no result given; [ ] = another dose, or the depositor's remark. Unless noted, calls follow the shape of the dose curve; as a rule, active = well fitted curve in the direction sought with a large enough effect; inconclusive = small, poorly fitted or top-dose-only effect, or another doubt; inactive = no such curve, though single readings can be large; an effect the other way counts as inactive or inconclusive.

SMILES	Nrf2 block	A549 viability	Rango complex inh	Nrf2 activator	Rango release inh
CC1(C)CC(NC(=O)c2ccccn2)CC(C)(C)N1O	.	.	.	.	.
Cc1c(P(=S)(c2ccccc2)c2ccccc2)c2ccccc2n1CCc1ccccc1	.	.	/	/	/
CCCCNC(=S)Nc1cccc2cnccc12	.	.	.	.	.
Cc1ccc2[nH]c(CSc3nnc(NC(=O)c4ccc(Cl)cc4)s3)cc(=O)c2c1	/	.	/	.	/
Cc1ccc(OCC(=O)N2CCc3ccccc3C2)cc1	.	.	.	.	.
Cn1cncc1CNc1ncnc2ccc(-c3ccc4c(c3)OCO4)cc12	.	.	/	/	/
C[C@H](NC(=O)c1[nH]cnc1C(=O)Nc1cccc(Cl)c1)c1ccccc1	?	.	.	.	.
Cc1ccc(S(=O)(=O)SCCCSS(=O)(=O)c2ccc(C)cc2)cc1	.	.	.	.	.
Cn1c(CNC(=O)CCNC(=O)c2ccc(F)c(F)c2)cc(=O)n(C)c1=O	.	.	.	.	.
CCN(CC(=O)Nc1c(C(=O)OC)[nH]c2ccc(Cl)cc12)c1ccc2c(c1)OCO2	?	.	.	.	.
CCC1=Nc2cc(C(=O)NC3CCC(C)CC3)ccc2Sc2ccc(C)cc21 (centres undefined)	?	.	/	.	/
Cn1c(=O)c2c(nc(NCc3ccccc3)n2Cc2ccccc2)n(C)c1=O	?	.	/	.	/
COc1ccccc1NCC(O)Cn1c2ccccc2c2ccccc21 (centres undefined)	?	21µM	.	.	.
Cc1ccn2c(=O)c(C(=O)NCCc3ccc(S(N)(=O)=O)cc3)c(O)nc2c1	.	.	/	.	/
COc1ccccc1CNC(=O)c1ccc2c(c1)nnn2C1CCCC1	?	.	/	.	/
COc1ccc2cc3c(N)nn(C(=O)c4cccc(F)c4)c3nc2c1	?	.	.	.	.
Cc1ccc(F)c(NC(=O)Nc2ccc3snnc3c2)c1	.	.	/	.	/
COc1ccc(CCNC(=S)N2CCC(C(=O)c3ccc(F)cc3)CC2)cc1OC	16.4µM	.	.	.	.
Cc1cc2c(s1)c1cnn(Cc3c(C)cc(F)cc3C)c(=O)c1n2C	.	.	/	/	/
CC(C)(C)OC(=O)Cc1nnc(CNC(=O)c2ccccc2)s1	.	.	/	/	/
OCC1OC(n2cnc3c(NCc4ccccc4O)ncnc32)C(O)C1O (centres undefined)	18.4µM	.	.	?	.
COc1cccc(/C=C(\C#N)c2nc3ccc(C)cc3[nH]2)c1OCC(=O)O	.	.	?	.	16.4µM
O=S(=O)(c1ccc2ccccc2c1)N1CCN(C(=S)Nc2ccccc2F)CC1	15µM	.	.	.	.
Cn1c(=O)[nH]c2ccc([N+](=O)[O-])nc21	.	.	.	.	.
CCN(C(=O)COC(=O)C1CCC(C(C)(C)C)CC1)c1c(N)n(Cc2ccccc2)c(=O)[nH]c1=O (centres undefined)	13µM	.	.	.	.
SMILES	Nrf2 block	A549 viability	Rango complex inh	Nrf2 activator	Rango release inh
O=S(=O)(NCCN1CCN(S(=O)(=O)c2ccccc2F)CC1)c1ccccc1F	.	.	.	.	.
FC(F)Sc1ccc(N=C2NN=C(c3ccc4c(c3)OCCO4)CS2)cc1	16µM	16µM	.	.	.
O=C(/C=C/c1ccc(F)cc1)NC(=S)NC1CCCCC1	12µM	.	.	.	.
CCC1(C)Cc2c(sc3nc(SC)n(Cc4ccccc4)c(=O)c23)CO1 (centres undefined)	?	.	.	.	.
Cc1cccc(N2CCN(c3ncnc4onc(C)c34)CC2C)c1 (centres undefined)	23.1µM	?	/	.	/
Cc1ccccc1OCc1nnc(SCc2cc(=O)c3ccc(C)c(C)c3[nH]2)n1C	/	.	/	.	/
COc1cccc2sc(=NC(=O)CS(=O)(=O)c3ccc(F)cc3)n(C)c12	.	.	.	.	.
Cc1ccc(NC(=O)C2CCCN(S(=O)(=O)c3ccc4c(c3)CCCC(=O)N4)C2)cc1N(C)C (centres undefined)	16.4µM	.	/	.	/
COc1ccc(OCC(=O)Nc2c3c(nn2C(C)(C)C)CSC3)cc1	12µM	.	.	.	.
CC(=O)c1ccc(-c2ccc([C@H]3[C@@H]4C=CCC[C@@]4(C)C(=O)N3Cc3ccccc3)c(F)c2)cc1	23µM	.	.	.	.
Cc1ccc(C=NNc2nc3c([nH]2)c(=O)n(C)c(=O)n3C)cc1	.	.	.	.	.
COc1ccc(NC(=O)c2c(NCc3ccc(OC)c(OC)c3OC)sc3c2CCC3)c(OC)c1	/	.	/	.	/
Cc1cccc(NC(=O)c2sc3nc4c(cc3c2N)CN(C(C)C)CC4)c1	16µM	.	/	.	/
CCN(C(=O)COC(=O)/C=C/c1nc2ccccc2s1)c1c(N)n(Cc2ccccc2)c(=O)[nH]c1=O	.	.	.	12.6µM	.
Cc1ccc(-c2csc(=Nc3cccnc3)n2CCCn2ccnc2)cc1C	18µM	.	.	.	.
CCCN1C(=O)c2ccccc2NC1c1ccc(OC)c(COc2ccc([N+](=O)[O-])cc2)c1 (centres undefined)	.	.	/	/	/
O=S1(=O)N=C(Oc2ccccc2Br)c2ccccc21	.	.	/	/	/
COc1cccc(-c2csc(N3CCN(C(=O)Nc4ccc(Cl)cc4)CC3)n2)c1	15µM	?	.	.	.
c1ccc(-n2ncc3c2ncn2nc(-c4ccco4)nc32)cc1	?	.	.	10µM	.
CCN(CC)S(=O)(=O)c1ccc(C(=O)NCCSc2c(-c3ccc(C)cc3)[nH]c3ccccc23)cc1	.[9.27 µM]	.	/	.	/
O=C(Nc1ccc(OC(F)F)cc1)Nc1cccc(C(F)(F)F)c1	21µM	?	.	.	.
CCCCn1nnnc1C1(C)CCC(=O)N1CCOc1ccccc1 (centres undefined)	/	/	/	.	/
CS(=O)(=O)c1ccc(Cl)c(NC(=O)COC(=O)CCCN2C(=O)c3cccc4cccc(c34)C2=O)c1	.	.	.	.	.
N#C/C(=C\c1ccc(Oc2ccc(C(F)(F)F)cc2[N+](=O)[O-])cc1)c1nc2ccccc2[nH]1	16µM	?	?	.	.
O=C(CSc1nc2nn(-c3ccccc3)c(=O)c-2c2n1CCCCC2)Nc1ccc(F)c(F)c1	18µM	?	.	.	.
Cc1cccc(-c2noc(CCC(=O)NCc3ccco3)n2)c1	/	.	.	.	.
Cc1ccc(C(C#N)c2ccc(C(=O)c3ccc(F)cc3)cc2)cc1 (centres undefined)	25.9µM	.	.	.	.
Cc1cc(Br)ccc1NC(=O)CN(C)C(=O)C1CCN(c2ncnc3sc(C)c(C)c23)CC1	?	20.6µM	?	.	.

Screens from PubChem.
